Test results published in ChEMBL document CHEMBL3988442, “University of Dundee, Small-Polar-MMV Screening Library” (2021).

target: AMP-activated protein kinase, AMPK (Homo sapiens) (UniProt P54646+O43741+P54619+Q9UGJ0+Q9Y478+Q13131+Q9UGI9); experiment: AMP-dependent Kinase enzyme assay. An in vitro enzyme assay that detects ADP turnover that is directly proportional to AMPK activity. This uses naive AMPK that is activated during the assay with MK-8722; assay type: functional; design: scale not given: direction of the effect not stated beside the values; settings: 30 µM

| SMILES | Percent Effect |
| --- | --- |
| COc1ccccc1NC(=O)c1cnc(C2CCN(C(C)=O)C2)nc1C (centres undefined) | 5.26% |
| CC(CN1CCOC1=O)NC(=O)c1cccc2cc[nH]c12 (centres undefined) | 8.07% |
| COCC(C)NC(=O)c1sccc1-n1cnnn1 (centres undefined) | 15.6% |
| COc1ccc(N2CCC(NS(=O)(=O)N(C)C(C)C)CC2)cc1 | 13.8% |
| Cc1ncccc1CNC(CCO)C1CCCCC1 (centres undefined) | -0.143% |
| COCC(=O)NCCc1nc2cc(-c3ccc(OC)cc3)ncn2n1 | 8.07% |
| O=C1NCC(C(=O)NCc2ccccc2CN2CCOCC2)N1 (centres undefined) | -5.09% |
| Cc1cc(CC(C)NC(=O)c2n[nH]c3c2CCC3)n[nH]1 (centres undefined) | 3.64% |
| CCOc1ccc(C(=O)NC2CC2)cc1C | 4.59% |
| CN(C)c1nc(CNC(=O)Nc2cccc([S+](C)[O-])c2)cs1 (centres undefined) | 5.35% |
| Cn1cccc1C(=O)N1CC[C@@]2(O)CCN(S(C)(=O)=O)C[C@H]2C1 | 4.08% |
| Cc1nc(NCc2cccnc2)cc(C2COCCN2)n1 (centres undefined) | 3.04% |
| CCc1nn(C)c(Cl)c1CN1CCCC2(C1)CN(C)C(=O)O2 (centres undefined) | 5.15% |
| Cc1ccc(Oc2ncccc2CNC(=O)C2COC(=O)N2)c(F)c1F (centres undefined) | 3.47% |
| Cc1cc(N2CCC(n3cc(CN4CCC[C@@H]4CO)nn3)CC2)ccn1 | -0.25% |
| Cc1cccc(S(=O)(=O)NC2CCN(CC(F)(F)F)C2)c1 (centres undefined) | -6.29% |
| CCn1cc(C(=O)NCCN2CCCc3ccccc32)c(C)n1 | 7.97% |
| CC(CC(=O)c1ccco1)NC(=O)c1ccon1 (centres undefined) | 9.56% |
| CCSc1cc(C(=O)N(C(C)C)C2CC2)ccn1 | 0.102% |
| CCOc1ccccc1-n1c(C2CC(=O)N(C)C2)n[nH]c1=O (centres undefined) | 7.89% |

| SMILES | Percent Effect |
| --- | --- |
| CN(Cc1nc(C(C)(C)C)no1)C1CCS(=O)(=O)C1 (centres undefined) | 2.12% |
| O=C(Nc1ccccc1C(=O)NCCCN1CCOCC1)c1ccco1 | 0.765% |
| Cn1cccc1C1CCCN1Cc1noc(C(C)(C)C)n1 (centres undefined) | -15% |
| Cc1nnc(CN(C)CC(=O)N2CCCC(C(F)(F)F)C2)n1C (centres undefined) | 14.3% |
| Cn1cccc1C(=O)NCc1ccnc(C2CCCOC2)n1 (centres undefined) | 6.83% |
| CC(NCc1nnc2n1CCCC2)c1nc(-c2cccs2)no1 (centres undefined) | -0.613% |
| O=C(Nc1cccc(F)c1)NC1CCN(Cc2ccncc2)CC1 | 1.71% |
| CCc1nnc(CN2CC(n3cccn3)C2)o1 | -3.56% |
| CCOc1ccccc1C(=O)NCc1nncn1C1CC1 | -9.44% |
| COc1ccc2c(c1)Cc1c-2nc(N)c(C#N)c1C1CCOC1 (centres undefined) | -32.8% |
| Cc1nc(C)c(C(=O)N2C[C@@H](C(=O)O)[C@H](C3CC3)C2)s1 | 7.29% |
| N#Cc1ccc(CN(CCF)Cc2cccc(F)c2)cc1 | -7.25% |
| Cc1cc(C)nc(N2CC[C@H](Oc3ccccc3F)[C@@H](O)CC2)n1 | 21.5% |
| C[C@@H]1CN(c2ccc(Cl)cn2)CC[C@@]1(O)C1CCOCC1 | 5.56% |
| Cn1ccc(C(=O)N2CCC(Cc3ccc4ncccc4c3)CC2)n1 | 15.1% |
| CC(=O)Nc1ccc(Oc2cc(C)nc(C3CCNCC3)c2)cc1 | 0.11% |
| O=C(NCc1nnc2n1CCC2)c1ccc(Br)s1 | -4.78% |
| CCCN1C(=O)[C@H]2CC[C@@H]1CN(S(=O)(=O)c1cccc(Cl)c1)C2 | 7.5% |
| CCCc1nc(C(=O)N2CCn3nc(C(=O)OC)cc3C2)cs1 | 1.42% |
